Experimental data from ChEMBL document CHEMBL4513216, “Probing the Open Global Health Chemical Diversity Library for Multistage-Active Starting Points for Next-Generation Antimalarials” (ACS Infect Dis, 2020).
In all, about 68,000 compounds went through this assay and about 2,700 (4%) showed an effect of 50% or more. The sample as a whole holds a higher share of strong results than the screen did.

What follows are molecules tested on Plasmodium berghei (assay: Screen against P. berghei liver stage (PbLuc), transformed with Luciferase, at 2uM). Settings: tested at 2 uM.
Format: functional, HepG2

Row | Compound | INHIBITION [%]
1 | Cc1cc(NCc2cc(C)oc2C(F)(F)F)n2nc(C)cc2n1 | 51.77
2 | CCc1cc(NCc2cccnc2N2CCCCC2)n2ncnc2n1 | 64.9
3 | COc1ccc(NC(=O)N2CCC(c3noc(C)n3)CC2)cc1C | -30.88
4 | Cc1nc(NCCC23CCCN2CCC3)cc(C2CCCNC2)n1 (centres undefined) | 55.66
5 | COCCn1c2c(ccc1=O)CC(NC(=O)c1cscn1)CC2 (centres undefined) | -25.4
6 | Cn1nc(CC(C)(C)C)cc1NC(=O)c1ccc2[nH]nnc2c1 | 16.95
7 | CCCS(=O)(=O)N1CCc2nc(N3CCOCC3)nc(N(C)C)c2C1 | 40.64
8 | Cn1cc(C(=O)N2CCOc3ccccc32)ccc1=O | -31.6
9 | Cc1nnc2ccc(OCCNS(C)(=O)=O)nn12 | -26.08
10 | CC(C)c1cc(C2CCCN2C(=O)c2cn3ccsc3n2)no1 (centres undefined) | -46.68
11 | COc1cc(C(=O)N2CCCS2(=O)=O)ccc1OC(C)C | 21.12
12 | COc1c(C(=O)NCc2cccnc2)nnn1Cc1ccc(C)cc1 | -19.47
13 | CCC(C)Oc1ccc(CNCCc2c[nH]cn2)cc1Cl (centres undefined) | 12.15
14 | CN(Cc1ccccc1)C(=O)[C@@H]1Cc2[nH]cnc2CN1C | 4.59
15 | Cc1cccc(=O)n1CCC(=O)N1CCC2(CC1)OCCCC2O (centres undefined) | 62.96
16 | Cc1cc(NC(=O)c2ccc(F)cc2F)n(C)n1 | -20.8
17 | COc1ncccc1CNC(=O)NCCNC(=O)c1ccco1 | 39.92
18 | Cc1cc(C(=O)NCC2OCCc3cn(CC4CC4)nc32)c(C)[nH]1 (centres undefined) | -28.58
19 | CCC(CC)N(Cc1ccc2c(c1)OCO2)C(=O)c1ccc(=O)n(C)c1 | -55.13
20 | Cn1nc(C2CCCC2)c(-c2ccc3c(c2)OCO3)c1N | 53.33
21 | COCC(=O)N1CC[C@H]2C[C@H](c3nnc(C4CC4)o3)O[C@@H]2C1 | 50.61
22 | Cc1nc(O)c2nnn(C[C@H]3CCCN3C(=O)CCC3CCCC3)c2n1 | 6.57
23 | CC(C)OCCCN(CC(=O)N1CCNCC1)C(=O)c1ccc(F)cc1 | -20.36
24 | CC(OCC1CC1)C(=O)Nc1cccc(C(=O)Nc2ccncc2)c1 (centres undefined) | 10.72
25 | Cc1c(C2CC(=O)Nc3c2cnn3C(C)C)cnn1C (centres undefined) | -0.58
26 | CC(CNC1CCN(Cc2ccncc2)CC1)c1ccc(F)cc1F (centres undefined) | 26.99
27 | Cc1nc(-c2nnc[nH]2)sc1C(=O)N1CCCC1c1ccsc1 (centres undefined) | -26.81

Row | Compound | INHIBITION [%]
28 | COc1cc(CN(C)C(=O)Cc2c(C)nn(C)c2C)ccc1OC(F)F | -51.9
29 | Cc1cc(C(C)NC(=O)c2cnc3onc(C)c3c2)c(C)o1 (centres undefined) | 4.49
30 | CC(C)c1nn(C)c(Cl)c1CNCc1ccc2c(c1)OCCO2 | 8.37
31 | O=C(NC1CC1)N1CCC2(CC1)C(=O)NCCN2Cc1ccccc1 | -11.54
32 | CCc1cnc(CN(C)C2CCN(CCc3cccs3)C2)o1 (centres undefined) | 66.97
33 | CN1CCc2[nH]cnc2C12CCN(Cc1ccc(S(C)(=O)=O)cc1)CC2 | 18.54
34 | CC(C)[C@@H]1CN(C(=O)C2(c3ccccc3)CCN(C)CC2)C[C@H]1C(=O)O | 31.51
35 | Cc1nnc(CN2CCCC2c2ccc(C(C)(C)C)cc2)o1 (centres undefined) | 29.19
36 | CCc1cc(NC(=O)C2CCCN(C(=O)NCC(C)C)C2)[nH]n1 (centres undefined) | 6.62
37 | CCc1nnc2n1CCN(C(=O)c1cnc3c(cnn3C(C)C)c1)C2 | 24.05
38 | O=C(NC1CC1)C1CN(Cc2ccc3c(c2)OCCO3)CCN1 (centres undefined) | 54.73
39 | Brc1ccc(NCc2ccc(Cn3ccnc3)cc2)nc1 | 74.17
40 | CN(CCc1cccs1)C(=O)Nc1cccc(S(C)(=O)=O)c1 | -7.16
41 | CCCSCC(=O)N1C[C@H]2CC[C@@H](C1)N(Cc1ccccn1)C2=O | 60.9
42 | CC(C)NS(=O)(=O)c1cc(C(=O)O)cc(-c2ccccc2F)c1 | 38.83
43 | CC(C)(C)CC(=O)NCC(=O)NCC(O)c1ccc2ccccc2c1 (centres undefined) | -29.53
44 | CCS(=O)(=O)N1CC(=O)N(CCCc2ccccc2)CC(O)C1 (centres undefined) | 12.44
45 | CCOCC1CN(C(=O)Cc2ccsc2)Cc2ccnn2C1 (centres undefined) | 21.77
46 | COCc1nc(C(=O)NS(=O)(=O)c2cc(C)ccc2C)cs1 | 25.74
47 | O=C1CO[C@@H]2CN(C3CCOCC3)C[C@H]2N1Cc1cccc(F)c1 | 2.98
48 | Cc1cccc(CNC2CCCc3c2cnn3C)c1 (centres undefined) | 51.21
49 | Cn1c(CCNc2nccnc2C#N)nc2ccc(F)cc21 | 8.03
50 | CCn1c(C)nnc1CN(C)C1CCN(Cc2sc(C)nc2C)C1 (centres undefined) | 65.3
51 | c1ccc(CCCN2CCN(CCn3cncn3)CC2)cc1 | 76.6
52 | CC(C)N1CCC(CC(=O)N2CCN(Cc3nccn3C)CC2)CC1 | 29.41
53 | Cc1n[nH]c(C)c1CCC(=O)NCC1COc2ccccc2C1 (centres undefined) | 11.19
54 | O=C(NCC1CC1)[C@@H]1CCO[C@@H]2CCN(Cc3ccsc3)C[C@H]21 | 28.38
